According to PubChem BioAssay (EPA / NIEHS):
Where “and” joins values, the source holds several entries; their conditions need not be identical. Identical values can stand only once. Records with an inconclusive call do not appear. Some structures have more than one record in an assay (separate samples or runs), and their calls can disagree. Calls of active or inactive are those of the source. How the source made its calls, unless noted: active means hit-call score of the fitted dose curve at least 0.9, where 1 is the maximum; inconclusive means response in the unintended direction; inactive means score below 0.9.

How the values were obtained:
[1] = TOX21_p53_BLA_p3_viability: Viability Assessment in the Tox21 HCT-116 p53 Agonism Beta-lactamase Assay, Phase 3 (AID 2283593);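 further: cells exposed to compound for 16 h before reading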
Outline: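 HCT116 cells, 4000/well, dosed 5 h after plating by pin transfer (217-fold dilution from DMSO stock) and incubated 16 h at 37C, 5% CO2. Viability read as ATP luminescence with CellTiter-Glo after 30 min at room temperature.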

[2] = target: Cellular tumor antigen p53 (Homo sapiens) (UniProt P04637); test: TOX21_p53_BLA_p3_ratio: Tox21 HCT-116 p53 Agonism Beta-lactamase Assay, Ratio, Phase 3 (AID 2283596)
Outline: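 Cells were seeded at 4000/well, rested 5 h at 37C, then dosed with DMSO compound solutions (217-fold dilution) for 16 h. CCF4-AM substrate was loaded for 2 h at room temperature, and the 460/530 nm emission ratio was fitted for gain of signal versus DMSO.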

[3] = TOX21_p53_BLA_p4_viability: Viability Assessment in the Tox21 HCT-116 p53 Agonism Beta-lactamase Assay, Phase 4 (AID 2283597);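 further: hits lower the luminescence signal meaning cytotoxicity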
Outline: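 In this multiplexed secondary endpoint, HCT116 cells (4000 per well, compound at 5 h, 16 h treatment) received CellTiter-Glo after the beta-lactamase read. Luminescence after 30 min RT reflects ATP, and falling signal marks cytotoxicity.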

[4] = target: Cellular tumor antigen p53 (Homo sapiens) (UniProt P04637); test: TOX21_p53_BLA_p5_ratio: Tox21 HCT-116 p53 Agonism Beta-lactamase Assay, Ratio, Phase 5 (AID 2283599)
Outline: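 HCT-116 p53-bla cells (4000/well) plated 5 h, dosed with compound (217-fold DMSO dilution) for 16 h at 37 C; CCF4-AM substrate 2 h at room temperature. Activity is the 460/530 nm emission ratio (405 nm excitation), fitted in gain-of-signal direction versus DMSO.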

[5] = TOX21_p53_BLA_p5_viability: Viability Assessment in the Tox21 HCT-116 p53 Agonism Beta-lactamase Assay, Phase 5 (AID 2283600)
Outline: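 Here cell health was gauged by ATP levels in wells holding 4000 cells, each treated 16 h with DMSO-delivered compounds at 217-fold dilution; reduced luminescence marked toxicity.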

[6] = target: Cellular tumor antigen p53 (Homo sapiens) (UniProt P04637); test: TOX21_p53_BLA_p4_ratio: Tox21 HCT-116 p53 Agonism Beta-lactamase Assay, Ratio, Phase 4 (AID 2283601)
Outline: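 HCT-116 p53 beta-lactamase reporter cells (4000/well) preincubated 5 h, then compound (217-fold dilution of DMSO stock) for 16 h at 37C. CCF4-AM substrate added 2 h at room temperature; 460/530 nm emission ratio fitted upward versus DMSO.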

[7] = Tanguay_ZF_120hpf_MORT_legacy: (Legacy) Oregon State University Tanguay Lab 120 Hour Post-fertilization zebrafish Assay for Mortality (AID 2283633);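 on AC50: fitted as increase in binary mortality versus DMSO negative control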
Outline: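 Single dechorionated Tropical 5D embryos were held with test chemical (0.64% DMSO final) from 6 to 120 hpf at 28C under foil. Deaths at 24 or 120 hpf were recorded as binary calls, analysed for increase over DMSO controls.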

[8] = Tanguay_ZF_120hpf_YSE_legacy: (Legacy) Oregon State University Tanguay Lab 120 Hour Post-fertilization zebrafish Assay for Yolk Sac Edema (AID 2283634);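 on AC50: actives raise the incidence of yolk sac edema above the DMSO baseline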
Outline: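 Single dechorionated embryos were held in sealed plates at 28C with test chemical (0.64% DMSO final) from 6 hpf until 120 hpf. Edema of the yolk sac was then recorded as a binary endpoint; non-mortality endpoints were skipped for dead embryos.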

[9] = Tanguay_ZF_120hpf_AXIS_legacy: (Legacy) Oregon State University Tanguay Lab 120 Hour Post-fertilization zebrafish Assay for Body Axis Malformation (AID 2283635);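 on AC50: potency for an increased fraction of larvae scored with body axis malformation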
Outline: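 Each dechorionated embryo was exposed alone from 6 hpf, with DMSO at 0.64% (vol/vol) and trimethyltin chloride 5 uM as positive control. Axis malformation was recorded at 120 hpf unless the embryo had died.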

[10] = Tanguay_ZF_120hpf_EYE_legacy: (Legacy) Oregon State University Tanguay Lab 120 Hour Post-fertilization zebrafish Assay for Eye Malformation (AID 2283636);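 further: binary presence or absence of eye malformation scored by brightfield in 120 hpf larvae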
Outline: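 5D wild-type embryos, pronase-dechorionated at 4 hpf; static exposure 6–120 hpf, 28C, dark; DMSO 0.64% final; 5uM trimethyltin chloride positive control. Binary eye-defect scoring at 120 hpf; dead embryos not scored.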

[11] = Tanguay_ZF_120hpf_SNOU_legacy: (Legacy) Oregon State University Tanguay Lab 120 Hour Post-fertilization zebrafish Assay for Snout Malformation (AID 2283637)
Outline: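 Binary brightfield scoring of snout malformation at 120 hpf. Dechorionated 5D wild-type embryos, one per well, static exposure from 6 hpf at 28C, sealed and dark; final DMSO 0.64% (vol/vol), DMSO as baseline; 5uM trimethyltin chloride positive control.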

[12] = Tanguay_ZF_120hpf_JAW_legacy: (Legacy) Oregon State University Tanguay Lab 120 Hour Post-fertilization zebrafish Assay for Jaw Malformation (AID 2283638);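 on AC50: active means more embryos with jaw malformation than DMSO controls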
Outline: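 Wild-type 5D embryos, chorion removed at 4 hpf, dosed singly from 6 hpf; 28C static, sealed, foil-covered, to 120 hpf. Endpoint: jaw defect yes/no (brightfield); mortality excludes scoring.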

[13] = Tanguay_ZF_120hpf_PE_legacy: (Legacy) Oregon State University Tanguay Lab 120 Hour Post-fertilization zebrafish Assay for Pericardial Edema (AID 2283640);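 on AC50: potency for increased incidence of pericardial edema versus DMSO baseline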
Outline: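 Zebrafish larvae are exposed from early development to 120 hpf at 28C, with 0.64% DMSO final. Each surviving larva receives a yes/no pericardial edema call by brightfield imaging, analysed relative to the DMSO baseline.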

[14] = Tanguay_ZF_120hpf_SOMI_legacy: (Legacy) Oregon State University Tanguay Lab 120 Hour Post-fertilization zebrafish Assay for Somite Malformation (AID 2283647)
Outline: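 Somitogenesis defects are recorded as binary calls in whole larvae at 120 hpf after continuous static chemical exposure starting at 6 hpf in dechorionated 5D embryos. DMSO serves as negative control and baseline.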

[15] = Tanguay_ZF_120hpf_CFIN_legacy: (Legacy) Oregon State University Tanguay Lab 120 Hour Post-fertilization zebrafish Assay for Caudal Fin Malformation (AID 2283649)
Outline: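 Single dechorionated 5D wild-type embryos are dosed at 6 hpf (final DMSO 0.64%) and held statically at 28C. Caudal fin malformation is recorded as present or absent at 120 hpf under brightfield, excluding dead embryos.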

[16] = Tanguay_ZF_120hpf_PIG_legacy: (Legacy) Oregon State University Tanguay Lab 120 Hour Post-fertilization zebrafish Assay for Pigmentation Malformation (AID 2283650);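 further: dechorionated Tropical 5D zebrafish embryos exposed singly from 6 to 120 hpf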
Outline: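 Brightfield scoring of pigmentation malformation at 120 hpf, recorded as binary present/absent per larva. Exposure: dechorionated 5D wild-type embryos, one per well, static from 6 hpf at 28C, final DMSO 0.64% (vol/vol). Dead embryos not scored.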

[17] = Tanguay_ZF_120hpf_CIRC_legacy: (Legacy) Oregon State University Tanguay Lab 120 Hour Post-fertilization zebrafish Assay for Circulatory Malformation (AID 2283651)
Outline: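 Binary circulatory-malformation call at 120 hpf via brightfield imaging, relative to DMSO controls. Embryos (5D strain, chorion removed) received static, light-shielded exposure at 28C.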

[18] = Tanguay_ZF_120hpf_OTIC_legacy: (Legacy) Oregon State University Tanguay Lab 120 Hour Post-fertilization zebrafish Assay for Otic Vesicle Malformation (AID 2283639)
Outline: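 Wild-type zebrafish larvae, whole-embryo exposure from early stage to 120 hpf at 28C. Binary brightfield scoring of otic vesicle morphology, fitted in the positive direction against the DMSO baseline.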

[19] = Tanguay_ZF_120hpf_PFIN_legacy: (Legacy) Oregon State University Tanguay Lab 120 Hour Post-fertilization zebrafish Assay for Pectoral Fin Malformation (AID 2283648);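 further: each larva judged yes or no for fin defect by brightfield with dead larvae skipped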
Outline: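 Binary pectoral fin malformation call at 120 hpf by brightfield microscopy; 5D wild-type zebrafish, chorion removed at 4 hpf, one embryo per well from 6 hpf, static exposure at 28C; DMSO (0.64% final) as baseline.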

[20] = read-out: kallikrein-3 (KLK3), KLK3 (gene 354); test: LTEA_HepaRG_KLK3: Life Technologies and Expression Analysis (LTEA) Assay for kallikrein-3 (KLK3) using HepaRG (AID 2283652; active means hit-call score of the fitted dose curve at least 0.9, where 1 is the maximum; inactive means score below 0.9); conditions: mRNA level, 48 h; actives raise or lower the signal
Outline: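 KLK3 transcript levels were measured by TaqMan qRT-PCR with normalisation to three housekeeping genes. HepaRG cultures received chemicals for 48 h at up to 100 uM (half-log, 8 points, 0.5% DMSO vehicle), fitted in both directions against DMSO.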

Measured: AC50

Chain of Cellular tumor antigen p53 (Homo sapiens) (P04637 whole entry, looked up): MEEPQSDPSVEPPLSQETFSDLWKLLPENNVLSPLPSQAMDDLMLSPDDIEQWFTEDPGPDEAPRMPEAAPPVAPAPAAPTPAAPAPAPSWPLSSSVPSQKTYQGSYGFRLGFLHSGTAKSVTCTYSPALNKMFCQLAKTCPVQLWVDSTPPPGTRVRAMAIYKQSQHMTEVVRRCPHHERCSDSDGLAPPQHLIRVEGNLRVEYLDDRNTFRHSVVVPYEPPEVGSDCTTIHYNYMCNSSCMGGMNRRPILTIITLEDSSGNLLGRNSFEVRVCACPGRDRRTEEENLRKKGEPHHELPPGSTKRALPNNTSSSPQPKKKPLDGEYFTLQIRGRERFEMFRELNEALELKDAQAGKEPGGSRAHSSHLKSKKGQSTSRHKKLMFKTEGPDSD

O=C(O)CCCOc1ccc(Cl)cc1Cl
active: [8] 42.6 µM | [9] 48.7 µM | [13] 24.2 µM
not listed: [18] | [19] | [20]
inactive: all other assays above

COP(=S)(OC)Oc1ccc([N+](=O)[O-])cc1
not listed: [5] | [20]
inactive: all other assays above

CN1CSC(=S)N(C)C1
active: [8] 26.6 µM | [9] 21.3 µM | [10] 34.9 µM | [11] 24.9 µM | [12] 8.18 µM | [13] 35 µM
not listed: [15]
inactive: all other assays above

Oc1ccc(Cl)cc1Cc1ccccc1
active: [1] 72.8 µM | [3] 67.5 µM and 23.3 µM and 36.5 µM | [4] 79 µM and 86.7 µM | [5] 73.6 µM and 70.6 µM | [6] 86.5 µM and 41.3 µM | [7] 10.8 µM and 6.48 µM and 36 µM
inactive: [1] | [2] | [5] | [6] | [8] | [9] | [10] | [11] | [12] | [18] | [13] | [14] | [19] | [15] | [16] | [17]
